The structures appear in SMILES notation. Values without a mark were called inactive. Results filed as inconclusive are left out. Activity calls are given as the source filed them. Unless noted, the call rests on the fitted dose curve; in most records, active means well fitted curve in the direction sought with a large enough effect in the repeat runs; inconclusive means weak or mixed curves; inactive means no such curve, though single readings can be large; an effect the other way counts as inactive or inconclusive.

The results in this text go back to PubChem BioAssay (Tox21).

Assay [1] is described as follows: qHTS assay to identify small molecule antagonists of the estrogen related receptor (ERR) signaling pathway from Tox21 library - cell viability counter screen (AID 1224834). Further: nearly all actives have a fitted effect of over 30% in size. Further: potency means the concentration at half of the fitted maximal effect. Summed up: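 In this quantitative HTS format, ERR cells receive compounds in DMSO and are incubated for 17.5 h at 37 C. Live-cell protease activity is then detected with CellTiter-Fluor.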
(In general: Quantitative high-throughput screening tests each substance at several concentrations.)

Assay [2] concerns the target Luciferin 4-monooxygenase (Photinus pyralis) (UniProt P08659). Put plainly: qHTS assay to identify small molecule inhibitors of firefly luciferase (AID 1224835). Further: nearly all actives have a fitted effect of over 25% in size. Further: potency means the concentration at half of the fitted maximal effect. Summed up:
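Biochemical qHTS: compounds run as interplate titrations against purified firefly enzyme, with D-luciferin and ATP each at its KM concentration. Light output recorded by CCD imaging.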

The nature of assay [3]: qHTS assay to identify small molecule agonists of the constitutive androstane receptor (CAR) signaling pathway - cell viability counter screen (AID 1224836). Further: nearly all actives have a fitted effect of over 45% in size. Further: potency means the concentration at half of the fitted maximal effect. Summed up: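 Cells were seeded and incubated 4 hrs. Compounds were added across 15 concentrations together with PK11195 at 0.75 uM final. Plates were incubated 23 hrs at 37 C. CellTiter-Fluor was added and fluorescence measured.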

Assay [4] can be described thus: qHTS assay to identify small molecule antagonists of the constitutive androstane receptor (CAR) signaling pathway - cell viability counter screen (AID 1224837). Further: nearly all actives have a fitted effect of over 45% in size. Further: potency means the concentration at half of the fitted maximal effect. Summed up:
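In quantitative HTS format, compounds at 15 concentrations were applied to HepG2 cells double-transfected with hCAR and CYP2B6-2.2kb under 50 nM CITCO stimulation; live-cell protease activity was read after 23 hr via CellTiter-Fluor.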

Assay [5] deals with Nuclear receptor subfamily 1 group I member 3 (Homo sapiens) (UniProt Q14994). Put plainly: qHTS assay to identify small molecule antagonists of the constitutive androstane receptor (CAR) signaling pathway (AID 1224838). Further: nearly all actives have a fitted effect of over 40% in size. Further: potency means the concentration at half of the fitted maximal effect. The procedure, abridged: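 CITCO-stimulated (50 nM final) HepG2 cells stably transfected with hCAR and CYP2B6-2.2kb luciferase were exposed to compounds at 15 concentrations for 24 h at 37 C/5% CO2. A luciferase reagent was added and luminescence recorded after 30 min.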
Nuclear receptor subfamily 1 group I member 3 (Homo sapiens), sequence (Q14994 whole entry, looked up): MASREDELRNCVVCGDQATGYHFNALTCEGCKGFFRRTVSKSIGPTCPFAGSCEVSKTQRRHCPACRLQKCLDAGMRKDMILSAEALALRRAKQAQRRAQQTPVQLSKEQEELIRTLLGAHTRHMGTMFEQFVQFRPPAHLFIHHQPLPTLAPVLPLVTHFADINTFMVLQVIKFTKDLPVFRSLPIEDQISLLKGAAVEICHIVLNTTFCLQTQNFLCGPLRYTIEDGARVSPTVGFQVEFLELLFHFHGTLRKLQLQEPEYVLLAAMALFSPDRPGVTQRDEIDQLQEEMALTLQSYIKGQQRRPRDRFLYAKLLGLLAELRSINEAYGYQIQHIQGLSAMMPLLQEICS

Assay [6] has the same target. Put plainly: qHTS assay to identify small molecule agonists of the constitutive androstane receptor (CAR) signaling pathway (AID 1224839). Further: nearly all actives have a fitted effect of over 15% in size. Further: potency means the concentration at half of the fitted maximal effect.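 On activation: HepG2 cells stably carrying human CAR and a CYP2B6 luciferase reporter.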 The procedure, abridged:
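Cells were plated and incubated 4 hrs, then dosed with compounds at 15 concentrations. PK11195 was added to 0.75 uM final. After 24 hrs at 37 C, luciferase luminescence was measured.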

Assay [7] can be described thus: qHTS assay to identify small molecule antagonists of the estrogen related receptor signaling pathway with the pleiotropic PPARgamma coactivator (PGC) from Tox21 10K library - cell viability counter screen (AID 1224840; active means well fitted cell-killing curve with a large enough effect in the repeat runs, not every such curve was filed as active; further: nearly all actives have a fitted effect of over 40% in size; further: potency means the concentration at half of the fitted maximal effect). Summed up: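 Viability counter screen, PGC/ERR cells: 17.5 h compound exposure at 37 C, CellTiter-Fluor fluorescence endpoint.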
In assay [8] the target is Thyrotropin receptor (Homo sapiens) (UniProt P16473). Put plainly: qHTS assay to identify small molecule agonists of the thyroid stimulating hormone receptor (TSHR) signaling pathway (AID 1224843; calls by dose curve; further: nearly all actives have a fitted effect of over 45% in size). The procedure, abridged:
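Agonist-mode screen: TSHR HEK293 cells received test chemicals for half an hour at room temperature, then HTRF cAMP detection reagents for one hour prior to fluorescence measurement. Each chemical ran as a 15-concentration series, triplicated.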

Assay [9] can be described thus: qHTS assay to identify small molecule agonists of the hypoxia (HIF-1) signaling pathway - cell viability counter screen (AID 1224844; calls by dose curve; further: nearly all actives have a fitted effect of over 50% in size). The procedure, abridged:
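Same wells as the HIF-1 reporter screen; ME-180 cells carrying HRE-bla, 17 hr treatment at 37C; CellTiter-Glo luminescence read after 30 min at room temperature.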

The nature of assay [10]: qHTS assay to identify small molecule agonists of H2AX (AID 1224845; active means well fitted activation curve with a large enough effect in the signal ratio in the repeat runs, not every such curve was filed as active; the % refers to the signal ratio). Summed up: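 Wild-type CHO-K1 cells, plated overnight, exposed 3hr at 37C to 15 concentrations (0.76% DMSO final). Lysed, then HTRF anti-pH2AX (S139) cryptate and anti-H2AX-d2 antibodies, 24 hr room temperature; 665/620 nm emission read.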
A short description of assay [11]: qHTS assay to identify small molecule agonists of the hypoxia (HIF-1) signaling pathway (AID 1224846; active means well fitted activation curve with a large enough effect in the signal ratio in the repeat runs, not every such curve was filed as active; the % refers to the signal ratio). The procedure, abridged:
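In ME-180 cells bearing an HRE-bla construct, 17 h treatment with DMSO-dissolved compounds at 37C was followed by CCF4-AM loading to quantify reporter induction.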

The nature of assay [12]: qHTS assay to identify small molecule agonists of H2AX - cell viability counter screen (AID 1224847; calls by dose curve; further: nearly all actives have a fitted effect of over 30% in size; further: potency means the concentration at half of the fitted maximal effect). Summed up: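 Cytotoxicity counter screen in wild-type CHO-K1 cells: a 3 hr compound treatment at 37C across 15 concentrations, followed by CellTiter-Glo luminescence to gauge viable cells.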
Assay [13] in a line: qHTS RealTime-Glo MT Cell Viability Assay in HepG2 cells - 24 hour (AID 1224867). Further: nearly all actives have a fitted effect of over 50% in size. Summed up:
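Cell number in HepG2 cultures estimated from NanoLuc luminescence generated by metabolic reduction of a prosubstrate by living cells. The homogeneous, nonlytic format allowed repeated reads at 0, 8, 16, 24, 32 and 40 h of compound exposure.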

A short description of assay [14]: qHTS RealTime-Glo MT Cell Viability Assay in HEK293 cells - 32 hour (AID 1224868). Further: top concentration of the series differs between compounds; nearly all actives have a fitted effect of over 50% in size. Summed up:
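Homogeneous bioluminescent viability format in HEK293 cells (600 cells/well). Following 5 h at 37 C/5% CO2, 23 nL compound was pintooled; the signal was measured repeatedly during 40 h incubation.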

A short description of assay [15]: A CellTox Green Cytotoxicity Assay to monitor cytotoxicity in HEK293 cells - 0 hour (AID 1224869). Further: nearly all actives have a fitted effect of over 50% in size. Summed up:
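Homogeneous no-lysis format: HEK293 cell suspension mixed with CellTox Green reagent, seeded, incubated 5 h at 37 C/5% CO2, then dosed by pintool with compound in DMSO.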

A short description of assay [16]: qHTS assay to identify small molecule antagonists of the estrogen related receptor signaling pathway with the pleiotropic PPARgamma coactivator (PGC) from Tox21 10K library (AID 1224841; call rule not given here). Summed up:
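In the PGC/ERR line, DMSO solutions of test chemicals are pin-delivered to 2,000 cells/well six hours after dispensing. Following eighteen hours' incubation, One-Glo reagent is added and luminescence recorded.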

Assay [17] can be described thus: qHTS assay to identify small molecule agonists of the estrogen related receptor signaling pathway with the pleiotropic PPARgamma coactivator (PGC) from Tox21 10K library (AID 1224842). Further: nearly all actives have a fitted effect of over 15% in size. Summed up: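 PGC/ERR reporter cell line, 2,000 cells per well, incubated 6 h at 37 C before 23 nL compound in DMSO was added. After 18 h at 37 C, One-Glo luminescence read following 30 min at room temperature.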

The nature of assay [18]: qHTS assay to identify small molecule antagonists of the estrogen related receptor (ERR) signaling pathway from Tox21 library (AID 1224848). Further: nearly all actives have a fitted effect of over 50% in size. Summed up: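 Quantitative high-throughput format: ERR reporter cells (2,000/well) pre-incubated 6 h, treated 18 h at 37 C with compounds in DMSO alongside positive and negative controls, then read by ONE-Glo luminescence.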
Assay [19] is described as follows: qHTS assay to identify small molecule agonists of the estrogen related receptor (ERR) signaling pathway from Tox21 library (AID 1224849; calls by dose curve; further: nearly all actives have a fitted effect of over 15% in size). Particulars: ERR reporter cell line, ONE-Glo luciferase, 18 h; at 92.4 µM (top of the series) unless noted. The procedure, abridged:
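Reporter cells (ERR, NTP source) treated with Tox21 10K compounds 18 h, 37 C. Readout: ONE-Glo luminescence, 30 min RT.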
On the % scale 0 is the no-effect control and ±100 the full control effect.

Luciferin 4-monooxygenase (Photinus pyralis), sequence (P08659 whole entry, looked up): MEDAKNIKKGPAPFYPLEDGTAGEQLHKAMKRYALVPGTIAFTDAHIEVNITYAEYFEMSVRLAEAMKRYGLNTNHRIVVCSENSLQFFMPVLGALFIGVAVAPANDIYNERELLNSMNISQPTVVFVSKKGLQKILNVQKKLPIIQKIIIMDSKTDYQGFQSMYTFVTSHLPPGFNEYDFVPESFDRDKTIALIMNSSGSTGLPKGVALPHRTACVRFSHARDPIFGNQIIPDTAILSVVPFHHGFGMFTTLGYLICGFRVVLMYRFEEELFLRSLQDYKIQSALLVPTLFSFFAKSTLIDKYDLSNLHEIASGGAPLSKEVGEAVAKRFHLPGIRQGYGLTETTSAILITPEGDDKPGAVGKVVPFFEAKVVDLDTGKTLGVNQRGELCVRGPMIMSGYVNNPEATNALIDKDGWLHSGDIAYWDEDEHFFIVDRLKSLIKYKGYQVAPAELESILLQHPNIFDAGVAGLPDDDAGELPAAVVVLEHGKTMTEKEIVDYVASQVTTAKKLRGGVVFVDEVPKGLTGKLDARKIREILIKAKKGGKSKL
Thyrotropin receptor (Homo sapiens), sequence (P16473 whole entry, looked up): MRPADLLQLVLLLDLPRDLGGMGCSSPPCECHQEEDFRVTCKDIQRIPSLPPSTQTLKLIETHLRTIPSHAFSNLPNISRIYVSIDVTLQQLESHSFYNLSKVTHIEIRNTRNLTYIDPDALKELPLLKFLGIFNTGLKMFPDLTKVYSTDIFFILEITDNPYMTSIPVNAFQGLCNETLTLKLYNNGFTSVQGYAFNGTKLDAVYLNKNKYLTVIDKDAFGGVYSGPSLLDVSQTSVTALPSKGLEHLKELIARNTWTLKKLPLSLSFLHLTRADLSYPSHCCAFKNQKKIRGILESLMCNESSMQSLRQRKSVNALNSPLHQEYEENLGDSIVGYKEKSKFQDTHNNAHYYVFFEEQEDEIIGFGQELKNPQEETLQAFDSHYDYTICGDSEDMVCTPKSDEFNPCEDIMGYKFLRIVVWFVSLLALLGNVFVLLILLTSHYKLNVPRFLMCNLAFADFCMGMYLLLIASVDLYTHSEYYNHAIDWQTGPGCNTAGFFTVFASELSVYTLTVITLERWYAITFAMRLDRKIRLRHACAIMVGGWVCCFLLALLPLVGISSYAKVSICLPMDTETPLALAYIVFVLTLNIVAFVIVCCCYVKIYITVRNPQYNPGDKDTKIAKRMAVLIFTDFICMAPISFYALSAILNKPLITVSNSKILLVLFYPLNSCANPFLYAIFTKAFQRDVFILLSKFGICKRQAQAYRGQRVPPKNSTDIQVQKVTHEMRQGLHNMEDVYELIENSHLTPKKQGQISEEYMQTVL

As for `O=[N+]([O-])c1ccccc1CCl`, the Potency result in assay [1], in assay [2], in assay [3], in assay [4], in assay [5] and in assay [6] was “inactive” throughout. Besides, the Potency entry in assay [7], in [8], in assay [9], in assay [10], in assay [12] and in assay [13] was “inactive” each time. Moreover, the Potency result in [14] and in assay [15] was “inactive” throughout. For the same molecule, in assay [11], the molecule was called inactive.
For `ClCCCCBr`, the Potency entry in [1], in assay [2], in assay [3], in assay [4], in assay [5] and in assay [6] was “inactive” each time. The Potency result in assay [7], in assay [9], in [10], in assay [12], in assay [13] and in [14] was “inactive” each time. Moreover, the Potency entry in assay [15] was “inactive”. Also, the result in [11] was inactive.
On to `O=S1(=O)OC(c2cc(Br)c(O)c(Br)c2)(c2cc(Br)c(O)c(Br)c2)c2ccccc21`, for which the Potency in [1] is 25 µM (active); in assay [2], 10.3 µM (active); in assay [3], 25 µM (active); in assay [4], 28.1 µM (active); in assay [5], 25 µM (active); in [7], 25 µM (active). For the same molecule, the Potency in assay [12] is 8.23 µM (active). In addition, the Potency entry in assay [6], in assay [13], in [14] and in assay [15] was “inactive” throughout. Also, the molecule was called inactive in assay [11].
For `CC(=O)CCC(C)=O`, the Potency entry in [1], in assay [2], in assay [3], in [4], in assay [5] and in [6] was “inactive” in each case. Moreover, the Potency entry in [7], in assay [8], in assay [9], in [10], in assay [12] and in [13] was “inactive” in each case. The Potency entry in assay [14] and in assay [15] was “inactive” each time. In addition, the molecule was called inactive in assay [11].
For `O=C(NC(=O)c1c(F)cccc1F)Nc1cc(Cl)c(Oc2ncc(C(F)(F)F)cc2Cl)c(Cl)c1`, the Potency result in assay [1], in assay [2], in [3], in [4], in assay [5] and in [6] was “inactive” in each case. Besides, the Potency result in [7], in assay [10], in assay [12] and in assay [15] was “inactive” each time. For the same molecule, the call in [11] was inactive.
Take `O=C(O)c1ccccc1C(=O)Nc1cccc2ccccc12`: the Potency entry in assay [1], in [2], in assay [3], in assay [4], in assay [5] and in assay [7] was “inactive” in each case. In addition, the Potency entry in assay [8], in assay [10], in assay [12], in assay [13], in assay [14] and in assay [15] was “inactive” in each case. Also, in [6], the Potency was 30.6 µM (active). The outcome in assay [11] was inactive.
Turning to `CCCCN=C=O`, the Potency result in assay [1], in assay [2], in [3], in assay [4], in assay [7] and in assay [16] was “inactive” each time. Moreover, the Potency entry in assay [17], in assay [8], in [10], in assay [12], in assay [18] and in assay [13] was “inactive” throughout. Also, the Potency entry in [14] and in [15] was “inactive” each time. Besides, the call in assay [11] was inactive. Further, the activity change, positive = activation in [19] is 1.38%.
